Consider 6 molecules from ChEMBL document CHEMBL1961873, “Compounds: GSK PKIS; Assays: Nanosyn kinase panel” (2012).

The inhibition is the change of the read-out against control, counted positive when it falls.

In test [1] the target is Tyrosine-protein kinase CSK (Homo sapiens) (UniProt P41240). The settings on record: at 1 µM.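 Also: each value is an averaged inhibition reading.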
For test [2], the target named is T1, Discoidin domain-containing receptor 2 (Homo sapiens) (UniProt Q16832).
T1 sequence (whole entry): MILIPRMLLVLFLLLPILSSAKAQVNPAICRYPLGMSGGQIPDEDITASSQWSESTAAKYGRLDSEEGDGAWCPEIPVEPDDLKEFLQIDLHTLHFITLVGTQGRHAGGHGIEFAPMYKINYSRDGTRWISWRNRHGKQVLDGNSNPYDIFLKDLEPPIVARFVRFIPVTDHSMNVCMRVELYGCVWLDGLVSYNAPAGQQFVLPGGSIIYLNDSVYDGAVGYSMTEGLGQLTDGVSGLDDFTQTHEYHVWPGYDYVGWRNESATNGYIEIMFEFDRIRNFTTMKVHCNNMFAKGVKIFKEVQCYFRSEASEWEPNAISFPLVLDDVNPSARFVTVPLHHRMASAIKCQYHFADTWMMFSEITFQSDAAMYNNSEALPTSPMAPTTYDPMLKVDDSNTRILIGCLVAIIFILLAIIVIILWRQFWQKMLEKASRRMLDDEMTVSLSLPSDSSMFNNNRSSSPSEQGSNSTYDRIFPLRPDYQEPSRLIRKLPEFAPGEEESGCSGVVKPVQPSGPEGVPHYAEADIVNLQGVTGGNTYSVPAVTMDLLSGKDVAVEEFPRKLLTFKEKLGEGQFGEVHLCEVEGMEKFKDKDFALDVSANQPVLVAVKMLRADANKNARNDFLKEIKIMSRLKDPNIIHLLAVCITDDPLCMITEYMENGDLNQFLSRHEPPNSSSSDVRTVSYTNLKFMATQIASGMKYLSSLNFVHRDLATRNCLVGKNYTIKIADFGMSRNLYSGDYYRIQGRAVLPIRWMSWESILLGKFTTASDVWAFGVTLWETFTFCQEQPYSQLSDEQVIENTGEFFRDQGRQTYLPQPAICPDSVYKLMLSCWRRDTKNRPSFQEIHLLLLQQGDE
Particulars: at 0.1 µM.

Test [3] addresses T1, Discoidin domain-containing receptor 2 (Homo sapiens). Particulars: at 1 µM.
The target of test [4] is Epidermal growth factor receptor (Homo sapiens) (UniProt P00533). Particulars: at 0.1 µM.
Test [5] has the same target. The settings on record: at 1 µM.
Test [6] deals with Epidermal growth factor receptor (Homo sapiens), P00533 [L858R]. The settings on record: at 0.1 µM.
Epidermal growth factor receptor (Homo sapiens), P00533 [L858R], sequence (P00533 whole entry L858R): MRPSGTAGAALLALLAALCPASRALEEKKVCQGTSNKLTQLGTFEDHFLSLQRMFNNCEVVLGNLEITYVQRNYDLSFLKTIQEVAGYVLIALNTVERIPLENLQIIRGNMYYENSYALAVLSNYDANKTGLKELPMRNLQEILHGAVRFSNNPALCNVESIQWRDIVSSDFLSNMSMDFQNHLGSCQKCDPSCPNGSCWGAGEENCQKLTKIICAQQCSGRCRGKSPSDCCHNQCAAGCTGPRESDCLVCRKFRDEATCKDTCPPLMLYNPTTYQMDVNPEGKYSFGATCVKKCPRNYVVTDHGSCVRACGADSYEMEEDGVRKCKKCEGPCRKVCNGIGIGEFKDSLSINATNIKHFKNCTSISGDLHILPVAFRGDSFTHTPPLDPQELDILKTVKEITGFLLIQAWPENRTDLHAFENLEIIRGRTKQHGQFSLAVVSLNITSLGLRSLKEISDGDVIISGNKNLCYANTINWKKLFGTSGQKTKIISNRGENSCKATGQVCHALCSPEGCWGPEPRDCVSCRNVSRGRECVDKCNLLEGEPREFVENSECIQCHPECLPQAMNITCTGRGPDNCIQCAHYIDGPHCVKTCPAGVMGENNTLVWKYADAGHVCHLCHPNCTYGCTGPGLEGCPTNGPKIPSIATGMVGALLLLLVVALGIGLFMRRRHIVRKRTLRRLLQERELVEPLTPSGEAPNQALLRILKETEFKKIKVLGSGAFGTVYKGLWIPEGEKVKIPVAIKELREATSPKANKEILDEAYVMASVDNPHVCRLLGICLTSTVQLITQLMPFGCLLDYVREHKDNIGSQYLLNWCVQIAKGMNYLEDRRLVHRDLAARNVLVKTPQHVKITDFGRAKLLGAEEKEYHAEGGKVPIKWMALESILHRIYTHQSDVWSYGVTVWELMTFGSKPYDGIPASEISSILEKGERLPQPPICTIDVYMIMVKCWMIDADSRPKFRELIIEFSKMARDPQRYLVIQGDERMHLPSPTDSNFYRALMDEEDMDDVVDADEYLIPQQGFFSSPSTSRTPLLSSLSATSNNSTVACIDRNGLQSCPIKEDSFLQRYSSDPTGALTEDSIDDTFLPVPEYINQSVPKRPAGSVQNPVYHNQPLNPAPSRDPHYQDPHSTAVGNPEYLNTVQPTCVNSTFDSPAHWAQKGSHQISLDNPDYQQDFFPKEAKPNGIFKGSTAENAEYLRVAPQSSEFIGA
For test [7] the test system is unchanged. Particulars: at 1 µM.
Test [8] deals with Epidermal growth factor receptor (Homo sapiens), P00533 [L861Q]. The settings on record: at 0.1 µM.
Test [9] has the same test system. The settings on record: at 1 µM.
Test [10] deals with Epidermal growth factor receptor (Homo sapiens), P00533 [T790M]. The settings on record: at 0.1 µM.
The test system is the same in test [11]. The settings on record: at 1 µM.
The test system of test [12] is Epidermal growth factor receptor (Homo sapiens), P00533 [L858R,T790M]. Particulars: at 0.1 µM.
Epidermal growth factor receptor (Homo sapiens), P00533 [L858R,T790M], sequence (P00533 whole entry T790M/L858R, looked up): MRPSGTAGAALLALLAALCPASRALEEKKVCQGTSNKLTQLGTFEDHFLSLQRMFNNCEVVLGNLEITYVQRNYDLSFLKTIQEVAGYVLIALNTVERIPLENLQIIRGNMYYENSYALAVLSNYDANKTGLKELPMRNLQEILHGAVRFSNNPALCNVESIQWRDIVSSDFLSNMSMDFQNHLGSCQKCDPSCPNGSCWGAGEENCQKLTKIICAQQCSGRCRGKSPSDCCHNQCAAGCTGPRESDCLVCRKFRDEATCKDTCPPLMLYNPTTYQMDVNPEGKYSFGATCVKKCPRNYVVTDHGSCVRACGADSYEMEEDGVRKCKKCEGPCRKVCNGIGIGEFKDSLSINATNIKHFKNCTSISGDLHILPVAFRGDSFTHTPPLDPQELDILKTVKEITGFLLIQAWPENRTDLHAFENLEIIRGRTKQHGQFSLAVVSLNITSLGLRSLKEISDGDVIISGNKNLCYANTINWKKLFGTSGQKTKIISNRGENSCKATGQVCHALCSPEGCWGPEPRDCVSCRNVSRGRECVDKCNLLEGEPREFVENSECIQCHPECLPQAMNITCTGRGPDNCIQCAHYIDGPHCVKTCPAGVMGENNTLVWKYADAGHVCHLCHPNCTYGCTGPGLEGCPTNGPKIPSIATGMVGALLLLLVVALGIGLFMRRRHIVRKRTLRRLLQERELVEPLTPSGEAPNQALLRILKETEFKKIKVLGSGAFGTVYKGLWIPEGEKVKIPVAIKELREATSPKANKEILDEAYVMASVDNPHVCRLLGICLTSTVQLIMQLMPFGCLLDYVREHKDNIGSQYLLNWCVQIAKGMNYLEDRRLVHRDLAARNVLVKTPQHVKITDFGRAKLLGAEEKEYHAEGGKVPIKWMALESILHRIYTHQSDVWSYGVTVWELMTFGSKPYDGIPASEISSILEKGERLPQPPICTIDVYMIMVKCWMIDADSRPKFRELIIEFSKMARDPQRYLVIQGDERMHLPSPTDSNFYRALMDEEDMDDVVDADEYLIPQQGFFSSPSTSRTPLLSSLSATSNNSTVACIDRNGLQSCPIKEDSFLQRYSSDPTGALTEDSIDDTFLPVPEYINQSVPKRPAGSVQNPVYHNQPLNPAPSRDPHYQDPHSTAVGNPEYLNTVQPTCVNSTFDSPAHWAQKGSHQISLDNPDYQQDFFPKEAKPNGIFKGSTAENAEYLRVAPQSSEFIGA
Test [13] has the same test system. The settings on record: at 1 µM.
Test [14] has as its target Ephrin type-A receptor 2 (Homo sapiens) (UniProt P29317). The settings on record: at 0.1 µM.
Test [15] shares this target. Particulars: at 1 µM.
Test [16] deals with T2, Ephrin type-A receptor 3 (Homo sapiens) (UniProt P29320).
T2 sequence (whole entry): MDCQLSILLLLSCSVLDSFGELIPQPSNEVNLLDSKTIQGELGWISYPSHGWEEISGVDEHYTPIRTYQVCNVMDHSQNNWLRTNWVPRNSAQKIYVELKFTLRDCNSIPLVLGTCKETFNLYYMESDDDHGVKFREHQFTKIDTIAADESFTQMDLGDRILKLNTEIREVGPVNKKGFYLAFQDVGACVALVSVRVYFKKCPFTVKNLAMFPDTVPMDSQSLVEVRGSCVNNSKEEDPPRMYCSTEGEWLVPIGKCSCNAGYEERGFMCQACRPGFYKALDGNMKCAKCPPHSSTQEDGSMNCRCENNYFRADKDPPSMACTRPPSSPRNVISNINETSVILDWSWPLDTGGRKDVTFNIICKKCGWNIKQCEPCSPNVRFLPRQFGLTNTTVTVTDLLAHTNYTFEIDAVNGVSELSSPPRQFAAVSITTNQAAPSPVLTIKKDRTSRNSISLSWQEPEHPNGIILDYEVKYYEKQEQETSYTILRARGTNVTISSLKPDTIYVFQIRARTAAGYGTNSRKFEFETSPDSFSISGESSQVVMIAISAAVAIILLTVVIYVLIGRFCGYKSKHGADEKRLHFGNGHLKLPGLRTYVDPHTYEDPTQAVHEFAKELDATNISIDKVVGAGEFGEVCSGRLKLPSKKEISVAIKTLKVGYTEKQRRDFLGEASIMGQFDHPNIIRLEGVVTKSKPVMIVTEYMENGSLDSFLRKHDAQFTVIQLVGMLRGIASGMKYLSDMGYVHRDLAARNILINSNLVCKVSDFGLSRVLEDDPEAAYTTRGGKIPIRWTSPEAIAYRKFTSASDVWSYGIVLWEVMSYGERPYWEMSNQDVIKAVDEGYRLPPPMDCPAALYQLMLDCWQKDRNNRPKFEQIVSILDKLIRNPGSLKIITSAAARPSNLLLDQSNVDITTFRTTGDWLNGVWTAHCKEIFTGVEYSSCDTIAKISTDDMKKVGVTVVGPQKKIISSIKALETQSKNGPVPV
The settings on record: at 0.1 µM.

The target in test [17] is T2, Ephrin type-A receptor 3 (Homo sapiens). Particulars: at 1 µM.
Test [18] has as its target Ephrin type-A receptor 4 (Homo sapiens) (UniProt P54764). Particulars: at 0.1 µM.
The target is the same in test [19]. Particulars: at 1 µM.
In test [20] the target is T3, Ephrin type-B receptor 2 (Homo sapiens) (UniProt P29323).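 Also: reported as mean inhibition of EPHB2, from the GSK PKIS dataset.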
T3 sequence (whole entry): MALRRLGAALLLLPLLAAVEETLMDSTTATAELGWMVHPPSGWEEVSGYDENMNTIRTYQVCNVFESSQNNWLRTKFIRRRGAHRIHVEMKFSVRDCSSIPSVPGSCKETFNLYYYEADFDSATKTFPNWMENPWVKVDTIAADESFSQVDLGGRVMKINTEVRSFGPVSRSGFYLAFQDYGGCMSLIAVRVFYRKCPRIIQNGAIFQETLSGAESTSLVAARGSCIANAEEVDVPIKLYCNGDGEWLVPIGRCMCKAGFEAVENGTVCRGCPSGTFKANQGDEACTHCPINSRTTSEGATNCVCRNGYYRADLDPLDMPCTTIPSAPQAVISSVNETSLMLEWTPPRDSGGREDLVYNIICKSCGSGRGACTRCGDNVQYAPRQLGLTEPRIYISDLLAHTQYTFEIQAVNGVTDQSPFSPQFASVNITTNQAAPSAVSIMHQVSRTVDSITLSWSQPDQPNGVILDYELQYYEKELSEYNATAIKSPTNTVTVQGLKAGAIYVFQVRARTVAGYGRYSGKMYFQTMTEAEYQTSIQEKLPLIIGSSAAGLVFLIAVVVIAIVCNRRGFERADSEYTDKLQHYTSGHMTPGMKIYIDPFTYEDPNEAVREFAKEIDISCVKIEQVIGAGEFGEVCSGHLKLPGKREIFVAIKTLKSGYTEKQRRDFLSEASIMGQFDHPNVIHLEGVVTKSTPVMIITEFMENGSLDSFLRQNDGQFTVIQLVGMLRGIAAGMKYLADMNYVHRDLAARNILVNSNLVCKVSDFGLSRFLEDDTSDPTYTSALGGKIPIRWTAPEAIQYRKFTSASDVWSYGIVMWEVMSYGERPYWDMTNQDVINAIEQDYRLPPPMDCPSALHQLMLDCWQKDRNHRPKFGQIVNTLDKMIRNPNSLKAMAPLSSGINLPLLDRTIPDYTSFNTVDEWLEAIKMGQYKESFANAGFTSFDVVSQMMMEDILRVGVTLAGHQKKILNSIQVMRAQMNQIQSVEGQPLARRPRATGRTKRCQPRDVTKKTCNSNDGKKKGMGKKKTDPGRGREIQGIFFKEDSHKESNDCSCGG
Particulars: at 0.1 µM.

Several values for one entry are separate records, joined by “and”; a condition that tells them apart may be missing. Equal values may be shown once.

Tyrosine-protein kinase CSK (Homo sapiens), sequence (P41240 2-450 limits assumed): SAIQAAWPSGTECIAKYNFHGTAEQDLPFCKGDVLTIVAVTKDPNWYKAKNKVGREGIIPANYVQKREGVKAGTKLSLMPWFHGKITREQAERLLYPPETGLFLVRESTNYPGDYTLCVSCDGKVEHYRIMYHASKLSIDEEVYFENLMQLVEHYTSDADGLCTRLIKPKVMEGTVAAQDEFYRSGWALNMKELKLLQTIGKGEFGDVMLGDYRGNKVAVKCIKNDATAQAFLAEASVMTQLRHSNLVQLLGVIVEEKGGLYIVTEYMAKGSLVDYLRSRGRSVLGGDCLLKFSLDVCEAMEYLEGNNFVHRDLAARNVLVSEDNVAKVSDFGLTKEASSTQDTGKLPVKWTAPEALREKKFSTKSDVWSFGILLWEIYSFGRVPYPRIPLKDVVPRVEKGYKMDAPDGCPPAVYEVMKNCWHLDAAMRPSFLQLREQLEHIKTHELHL
Ephrin type-A receptor 2 (Homo sapiens), sequence (P29317 whole entry): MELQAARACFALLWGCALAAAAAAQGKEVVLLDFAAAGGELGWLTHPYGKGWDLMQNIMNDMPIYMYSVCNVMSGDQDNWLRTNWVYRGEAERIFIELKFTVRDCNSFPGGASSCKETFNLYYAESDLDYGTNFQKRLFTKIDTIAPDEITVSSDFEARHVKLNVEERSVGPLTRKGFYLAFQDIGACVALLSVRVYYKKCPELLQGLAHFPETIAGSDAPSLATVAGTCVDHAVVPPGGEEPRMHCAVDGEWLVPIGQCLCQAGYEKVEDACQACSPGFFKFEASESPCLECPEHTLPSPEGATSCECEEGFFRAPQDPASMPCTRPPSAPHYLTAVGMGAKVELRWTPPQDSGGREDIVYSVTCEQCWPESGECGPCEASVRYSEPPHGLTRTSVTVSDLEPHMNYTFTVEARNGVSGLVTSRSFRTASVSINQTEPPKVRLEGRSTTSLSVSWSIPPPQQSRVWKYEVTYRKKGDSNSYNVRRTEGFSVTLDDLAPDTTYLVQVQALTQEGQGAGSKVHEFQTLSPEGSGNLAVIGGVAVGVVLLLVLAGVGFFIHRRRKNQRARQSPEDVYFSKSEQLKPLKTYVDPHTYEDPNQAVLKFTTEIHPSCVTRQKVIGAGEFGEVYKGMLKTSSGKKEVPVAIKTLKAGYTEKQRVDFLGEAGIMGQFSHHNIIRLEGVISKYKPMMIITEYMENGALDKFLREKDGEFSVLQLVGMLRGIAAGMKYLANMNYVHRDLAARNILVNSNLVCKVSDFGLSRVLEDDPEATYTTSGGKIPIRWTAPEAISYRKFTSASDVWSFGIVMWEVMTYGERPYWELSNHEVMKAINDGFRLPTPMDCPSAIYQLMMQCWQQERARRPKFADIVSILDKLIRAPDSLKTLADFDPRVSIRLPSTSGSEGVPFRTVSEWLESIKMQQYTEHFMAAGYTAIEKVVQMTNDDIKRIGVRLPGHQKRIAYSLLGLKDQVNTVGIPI
Ephrin type-A receptor 4 (Homo sapiens), sequence (P54764 whole entry): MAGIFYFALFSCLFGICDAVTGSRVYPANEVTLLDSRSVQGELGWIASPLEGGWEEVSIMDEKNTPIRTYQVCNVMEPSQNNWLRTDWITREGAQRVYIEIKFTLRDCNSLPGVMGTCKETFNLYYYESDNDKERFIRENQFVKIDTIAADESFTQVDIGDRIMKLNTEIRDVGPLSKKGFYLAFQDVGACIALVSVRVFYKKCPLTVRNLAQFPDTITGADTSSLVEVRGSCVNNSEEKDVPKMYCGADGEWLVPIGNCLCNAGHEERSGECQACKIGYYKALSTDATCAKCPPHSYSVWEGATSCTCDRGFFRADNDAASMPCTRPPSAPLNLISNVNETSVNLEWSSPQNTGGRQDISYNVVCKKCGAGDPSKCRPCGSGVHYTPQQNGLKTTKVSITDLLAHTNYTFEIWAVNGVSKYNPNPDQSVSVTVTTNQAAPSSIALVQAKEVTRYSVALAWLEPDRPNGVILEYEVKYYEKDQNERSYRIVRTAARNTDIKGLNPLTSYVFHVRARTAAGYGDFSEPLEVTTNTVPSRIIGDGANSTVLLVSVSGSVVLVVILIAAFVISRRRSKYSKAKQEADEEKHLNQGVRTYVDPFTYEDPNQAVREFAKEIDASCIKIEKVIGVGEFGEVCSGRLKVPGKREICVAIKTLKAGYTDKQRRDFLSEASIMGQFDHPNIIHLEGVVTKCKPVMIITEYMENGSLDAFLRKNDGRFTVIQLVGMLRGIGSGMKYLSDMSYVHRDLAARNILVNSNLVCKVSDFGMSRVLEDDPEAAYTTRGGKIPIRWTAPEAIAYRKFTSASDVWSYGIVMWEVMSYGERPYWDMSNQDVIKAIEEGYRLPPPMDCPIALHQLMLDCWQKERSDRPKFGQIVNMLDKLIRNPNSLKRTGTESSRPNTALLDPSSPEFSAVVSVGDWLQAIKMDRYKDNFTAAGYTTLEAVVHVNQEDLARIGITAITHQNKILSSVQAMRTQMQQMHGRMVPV

In the case of `CC(C)c1ccc(-c2cc(-c3c[nH]nc3-c3ccccn3)ccn2)cc1`, the inhibition is -3.97% in test [1]; 3.76% in test [2]; 4.98% in test [3]; 1.84% in test [4]; 3.14% in [5]; 1.78% in test [6]. The inhibition in [7] was 0.3%; in test [8] it was 0.09%; in test [9] it was -0.98%; in [10], -0.66%; in test [11], 0.59%; in [12] it was -1.17%. Moreover, the inhibition in test [13] was -2.79%; in test [14] it was -1.11%; in test [15] it was -2.27%; in test [16], 2.58%; in [17], 5.79%; in test [18], 6.74%. Besides, the values for the inhibition in test [19] and in test [20] were 4.1% and 7.84%, respectively.
Consider `c1ccc(-c2n[nH]cc2-c2ccnc(-c3ccc(OCCn4ccnc4)cc3)c2)nc1`, for which the inhibition turned out to be 1.94% in test [1]; 0.36% in test [2]; 1.9% in test [3]; 0.25% in test [4]; 5.66% in test [5]; 1.97% in test [6]. For the same molecule, the inhibition in test [7] was 24.5%; in test [8] it was -0.83%; in [9], 5.84%; in test [10], -1.24%; in test [11] it was 0.85%; in [12], -0.66%. For the same molecule, the inhibition in test [13] is 2.87%; in test [14] it was -2.85%; in [15], -3.04%; in test [16], -1.82%; in test [17], 0.58%; in test [18], 0.18%. Further, the inhibition in test [19] was 0.69%; in test [20], -0.16%.
In the case of `CN(c1ccc(NC(=O)NCCN2CCOCC2)cc1)c1ccnc(Nc2ccc(CS(C)(=O)=O)cc2)n1`, the inhibition is 13.1% in [1]; 24.3% in [2]; 76% in test [3]; -0.15% in test [4]; 1.28% in test [5]; 3.77% in [6]. Also, the inhibition in test [7] is 6.75%; in test [8], 2.81%; in [9], 3.82%; in test [10], 2.04%; in test [11], 4.33%; in test [12], 0.85%. The inhibition in [13] came out at 2.57%; in test [14], 2.23%; in test [15] it was 2.79%; in [16], 4.27%; in test [17], 5.54%; in test [18], 8.57%. The inhibition came out at 19.6% in test [19] and 6.47% in test [20].
On to `CCS(=O)(=O)c1ccc(OC)c(Nc2ncc(-c3cccc(F)c3)o2)c1`, for which the inhibition in test [1] is 17.9%; in [2], 5.27%; in [3], 28.3%; in test [4] it was 3.05%; in test [5] it was 9.19%; in test [6], 9.54%. In addition, the inhibition in test [7] came to 20.1%; in [8] it was 4.09%; in test [9], 8.2%; in test [10], 3.64%; in test [11], 3.03%; in [12], 5.67%. The inhibition turned out to be 2.98% in [13]; 2.15% in [14]; 9.85% in test [15]; 8.12% in test [16]; 17% in test [17]; 11.3% in [18]. In addition, the inhibition came out at 33.5% in test [19] and 18.5% in test [20].
`Fc1ccc(Nc2nccc(-c3c(-c4ccc(C(F)(F)F)cc4)nn4ncccc34)n2)cc1F`: the inhibition in test [1] is 0.02%; in [2], 0.84%; in [3] it was 1.01%; in [4], -6.64%; in test [5] it was 2.88%; in test [6] it was 4.49%. Further, the inhibition in test [7] is 2.96%; in [8] it was 2.39%; in test [9] it was -0.05%; in [10], 2.44%; in test [11], 0.77%; in test [12] it was -1.9%. Also, the inhibition in test [13] stood at 0.06%; in test [14] it was 2.87%; in test [15], 0.53%; in test [16] it was 2.83%; in test [17], 3.84%; in test [18] it was 5.7%. For the same molecule, the results for the inhibition in test [19] and in [20] were 1.99% and 8.38%, respectively.
As to `CN1CCC(C(=O)Nc2n[nH]c3nc(-c4ccc(O)cc4)c(Br)cc23)CC1`, the inhibition was 7.63% and 4.28% in test [1]; -0.34% and 1.94% in [2]; 0.35% and 3.34% in [3]; -1.4% and 2.45% in test [4]; -1.83% and 5.5% in test [5]; 3.81% and 2.33% in test [6]. Also, the inhibition in test [7] was 5.88% and 4.98%; in test [8], 2.69% and 0.43%; in [9], 2.01% and 1.22%; in test [10] it was 2.13% and 0.11%; in [11], 2.93% and 1.04%; in test [12], -0.55% and -2.98%. Besides, the inhibition in [13] is 1.4% and -0.59%; in [14] it was -3.15% and 0%; in test [15], -2.77% and -1.38%; in test [16], -0.96% and 1.14%; in test [17] it was -1.23% and 3.96%; in [18], 7.94% and 4.03%. In addition, the inhibition is 10.9% and 9.16% in test [19]; 2.8% and -0.98% in [20].
